What all share (format): functional
Assay [1] relates to Plasmodium falciparum. The assay is described as follows: GSK_TCMDC: Inhibition of Plasmodium falciparum 3D7 in whole red blood cells, using parasite LDH activity as an index of growth. Test compounds present at 2uM.
Assay [2] relates to Plasmodium falciparum. The assay is described as follows: GSK_TCMDC: Inhibition of Plasmodium falciparum Dd2 in whole red blood cells, using parasite LDH activity as an index of growth. Test compounds present at 2uM.
The test system of a further assay is HepG2. The assay is described as follows: GSK_TCMDC: Percent inhibition of human HepG2 cell line. Test compounds present at 10uM.

Take `CC(C)CC(NC(=O)c1cc2ccccc2s1)C(=O)N1CCCCCC1c1ccc(C(C)(C)C)cc1` (stereo not drawn): the Inhibition (as a rule, the relative decrease from the control value, in per cent) with Plasmodium falciparum [1] is listed as 91%; in the assay on Plasmodium falciparum [2] it was 39%; with HepG2, 23%.
The matching figures for `CC(CCc1ccc(OCc2ccccc2)cc1)NCC(O)c1ccccc1` (stereo not drawn): 86%, 72% and 9%.
As for `C[C@H](NC(=O)c1c(CN2CCC(NC(=O)CC(C)(C)C)CC2)c(-c2cccs2)nc2ccccc12)C1CCCCC1`, the results for the Inhibition in the assay with Plasmodium falciparum [1], in the assay with Plasmodium falciparum [2] and in the assay on HepG2 were 91%, 70% and 0%, respectively.
For the molecule `CCCCN(CCCC)CCCCNc1c2ccc(Cl)cc2nc2ccc(OC)cc12.Cl`, the Inhibition is listed as 100% with Plasmodium falciparum [1], 96% in the assay with Plasmodium falciparum [2] and 68% with HepG2.
`CC(C)(C)c1ccc(CN2CCC(CNC(=O)c3cc(-c4ccccc4)nc4ccccc34)CC2)cc1`: the Inhibition with Plasmodium falciparum [1] is given as 89%; in the assay on Plasmodium falciparum [2] it was 36%; with HepG2, 33%.
The matching figures for `O=C(O)C(F)(F)F.Oc1ccc(CCNc2nc(NCCOc3cccc4ccccc34)nc(N3CCNCC3)n2)cc1`: 96%, 8% and 21%.
The like results for `CC1CCCC(C)N1C[C@@H](O)CNS(=O)(=O)c1cccc(C(F)(F)F)c1.Cl` (stereo partly drawn) were, in that order, 99%, 2% and 4%.
Consider `CN(C(=O)/C=C/c1c(Cl)cccc1Cl)C1CCN(CCCCCNC(=O)/C=C/c2ccc(Cl)c(Cl)c2)CC1`, for which the figures for the Inhibition in the assay on Plasmodium falciparum [1], in the assay with Plasmodium falciparum [2] and with HepG2 were 92%, 62% and 78%, respectively.
As for `Cc1cc(OCCCn2ccnc2)ccc1-c1csc(/N=C(\N)NCc2ccccc2)n1`, the Inhibition with Plasmodium falciparum [1] was found to be 92%; in the assay with Plasmodium falciparum [2], 42%; in the assay with HepG2, 26%.
On to `CC(=O)Nc1ccc(CN(Cc2ccc(C)cc2)Cc2cccc(Oc3ccccc3)c2)cc1`, for which the Inhibition in the assay with Plasmodium falciparum [1] is reported as 84%; in the assay on Plasmodium falciparum [2], 87%; in the assay with HepG2, 34%.
With `CCCCCCOc1ccc(C(=O)NCCCC2CCCN(CCCCCNC(=O)C=Cc3ccc(Cl)c(Cl)c3)C2)cc1` (stereo not drawn), the Inhibition is given as 96% with Plasmodium falciparum [1], 12% in the assay with Plasmodium falciparum [2] and 20% with HepG2.
The like results for `CC(C)CCCC(C)(C)NC[C@@H](O)[C@H](Cc1ccccc1)NC(=O)c1cc(NC(C)C)cc(N2CCCCS2(=O)=O)c1.O=CO` were, in that order, 98%, 98% and 2%.
The like results for `Cc1cc(C(=O)NC2CCN(Cc3ccccc3)CC2)ccc1-c1nc2cc(Cl)c(Cl)cc2[nH]1` were, in that order, 96%, 32% and 7%.
The like results for `COc1ccc(-c2ccc(NC(=O)c3ccc(C#N)cc3)cc2)cc1CN1CCN(C)CC1.O=C(O)C(F)(F)F` were, in that order, 93%, 49% and 21%.
On to `COc1cccc(CNc2noc(-c3c(-c4ccccc4)noc3C)n2)c1OC`, for which the figures for the Inhibition in the assay on Plasmodium falciparum [1], with Plasmodium falciparum [2] and with HepG2 were 97%, 86% and 0%, respectively.
The matching figures for `Cc1ccccc1C1CCN(C2CCC(NC(=O)c3csc(-c4cccc(Cl)c4)n3)CC2)CC1` (stereo not drawn): 85%, 42% and 33%.
The matching figures for `O=C(O)C(F)(F)F.O=S(=O)(c1ccccc1)n1ccc2cc(Nc3ncnc4cc(C#C[C@H]5CCCN5)sc34)ccc21`: 85%, 56% and 50%.
The matching figures for `Cc1nn(CCOC(=O)NC(NCC2COc3ccccc3O2)C(Cl)(Cl)Cl)cc1[N+](=O)[O-]` (stereo not drawn): 99%, 99% and 0%.
With `CC(=O)CCc1ccc(OCCN(Cc2ccccc2C(F)(F)F)c2ccc(C#N)c(C(F)(F)F)c2)cc1`, the values for the Inhibition with Plasmodium falciparum [1], with Plasmodium falciparum [2] and in the assay with HepG2 were 100%, 87% and 14%, respectively.
Regarding `CC(=O)c1ccc2cc(C(=O)NC3CCC(CCN4CCc5ccc(-c6noc(C)n6)cc5CC4)CC3)[nH]c2c1.Cl` (stereo not drawn), the Inhibition with Plasmodium falciparum [1] amounted to 81%; with Plasmodium falciparum [2] it was 45%; in the assay on HepG2, 28%.
The like results for `Cl.c1ccc(Oc2ccc(Nc3ccnc(Nc4ccc5cn[nH]c5c4)n3)cc2)cc1` were, in that order, 94%, 33% and 6%.

Values taken from ChEMBL document CHEMBL1157539, “Thousands of chemical starting points for antimalarial lead identification” (Nature, 2010).
